What all share (type): functional
The target in assay [1] is Solute carrier family 2, facilitated glucose transporter member 1 (Homo sapiens) (UniProt P11166). As to the kind of experiment: ST_JUDE_LEISH: Cytotoxicity at 2uM final concentration against transgenic Leishmania Mexicana promastigotes LmGLUT1 that are glucose transport deficient and complemented with the human glucose transporter GLUT1. Activity is measured by DNA content using SYBR green in vitro.

In assay [2] the target is Hexose transporter 1 (Plasmodium falciparum) (UniProt O97467). As to the kind of experiment: ST_JUDE_LEISH: Cytotoxicity at 2uM final concentration against transgenic Leishmania Mexicana promastigotes LmPfHT that are glucose transport deficient and complemented with the Plasmodium falciparum hexose transporter. Activity is measured by DNA content using SYBR green in vitro.

Assay [3] concerns the target Glucose transporter (Leishmania mexicana) (UniProt O61059). As to the kind of experiment: ST_JUDE_LEISH: Cytotoxicity at 2uM final concentration against transgenic Leishmania Mexicana promastigotes LmGT2 that are glucose transport deficient and complemented with the L. Mexicana glucose transporter 2. Activity is measured by DNA content using SYBR green in vitro.

Chain of Solute carrier family 2, facilitated glucose transporter member 1 (Homo sapiens) (P11166 whole entry): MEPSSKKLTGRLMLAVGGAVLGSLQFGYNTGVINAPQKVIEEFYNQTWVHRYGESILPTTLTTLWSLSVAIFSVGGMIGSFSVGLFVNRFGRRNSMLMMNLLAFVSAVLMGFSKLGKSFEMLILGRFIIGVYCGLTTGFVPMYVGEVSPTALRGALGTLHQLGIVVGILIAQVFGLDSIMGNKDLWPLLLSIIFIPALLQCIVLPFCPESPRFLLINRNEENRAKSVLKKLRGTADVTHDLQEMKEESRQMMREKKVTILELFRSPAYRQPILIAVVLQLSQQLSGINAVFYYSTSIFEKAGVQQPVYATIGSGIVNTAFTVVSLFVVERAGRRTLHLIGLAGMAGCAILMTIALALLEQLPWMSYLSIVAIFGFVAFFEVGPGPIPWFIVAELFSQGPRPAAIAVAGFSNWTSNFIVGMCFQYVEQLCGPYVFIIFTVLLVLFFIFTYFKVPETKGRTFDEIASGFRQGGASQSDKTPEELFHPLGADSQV

As for `c1cc(CN2CCCCC2)cc(-c2ccc(-c3nc4ccccc4[nH]3)s2)c1`, the inhibition (commonly the change of the read-out against control, counted positive when it falls) in assay [1] was 4.86%; in assay [2], 1.16%; in assay [3], -0.82%.

Take `O=c1cc(NCCCNCc2ccc(Cl)c(Cl)c2)[nH]c2ccc(Oc3ccccc3)cc12`: the inhibition in assay [1] was -1.41%; in assay [2] it was -1.42%; in assay [3], -0.72%.

With `CN1CCN(c2ccc(-c3nc4ccc(OCc5cc(Cl)cc(Cl)c5)c(C(N)=O)c4[nH]3)cc2)CC1`, the inhibition in assay [1] stood at 1.82%; in assay [2] it was 5.73%; in assay [3] it was 0.86%.

For the molecule `O=C(NC1CC1c1ccccc1)N(CCCn1ccnc1)Cc1csc(-c2ccc(CNCc3ccccc3)cc2)n1` (stereo not drawn), the inhibition in assay [1] came out at 1.52%; in assay [2] it was 1%; in assay [3] it was 3.57%.

Regarding `CCOc1cc2ncnc(Nc3ccc(OCc4c(F)cccc4F)c(OC)c3)c2cc1OCC`, the inhibition came to 4.53% in assay [1], 2.29% in assay [2] and 0.2% in assay [3].

Regarding `CN(C)CCN1CCN(Cc2ccc(-c3cccc(-c4nc5ccccc5[nH]4)c3)cc2)CC1`, the inhibition in assay [1] is -2.11%; in assay [2], -0.12%; in assay [3] it was -0.98%.

`CC(C)Cc1cnc2nc(N)nc(N)c2c1`: the inhibition in assay [1] was 1.42%; in assay [2], 2.76%; in assay [3] it was 1.4%.

Take `Oc1cccc(/C=N/Nc2ccnc3cc(Cl)ccc23)c1`: the results for the inhibition in assay [1], in assay [2] and in assay [3] were 4.49%, 0.91% and 3.14%, respectively.

As for `COc1ccc(C=NN=c2cc(C)[nH]c3ccc(C)cc23)c2ccccc12`, the inhibition in assay [1] is 0.11%; in assay [2], 1.75%; in assay [3] it was -1.89%.

For the molecule `COc1ccc(-n2nc(C)c3c2NC(=O)CC3c2ccccc2OCc2ccccc2F)cc1` (stereo not drawn), the inhibition came to 11.7% in assay [1], 11.4% in assay [2] and 9.27% in assay [3].

Turning to `O=C(Cc1c[nH]cn1)Nc1ccc(-c2ccc(-c3nc4ccccc4[nH]3)s2)cc1`, the values for the inhibition in assay [1], in assay [2] and in assay [3] were 4.05%, 5.17% and 1.71%, respectively.

For the molecule `OC1(C(F)(F)F)CC(c2ccccc2)=NN1c1nncc(-c2ccccc2)n1` (stereo not drawn), the results for the inhibition in assay [1], in assay [2] and in assay [3] were 0.8%, 0.53% and 1.18%, respectively.

With `CCc1cc2c(cc1CC)CC(NC[C@@H](O)c1ccc(O)c3[nH]c(=O)ccc13)C2`, the results for the inhibition in assay [1], in assay [2] and in assay [3] were 1.34%, 1.76% and 2.1%, respectively.

As to `O=C(Nc1cccc(CN2CCCN(Cc3ccccc3)CC2)c1)c1cc2ccccc2s1`, the inhibition in assay [1] is 1.27%; in assay [2], 1.24%; in assay [3] it was -4.49%.

In the case of `COc1ccc2nccc([C@@H](O)CN3CCC(NC(=O)CCC(=O)c4cc(C(C)(C)C)ccc4OC)CC3)c2c1`, the values for the inhibition in assay [1], in assay [2] and in assay [3] were 5.04%, 4.7% and 1.95%, respectively.

Turning to `CC[C@H](C)CNC(=O)c1cncc(-c2ccc(CN(C)C3CCN(C)CC3)cc2)c1`, the inhibition was determined as 3.57% in assay [1], 3.62% in assay [2] and 5.08% in assay [3].

In the case of `COc1ccc(-c2ccc(NC(=O)c3ccc(C#N)cc3)cc2)cc1CN(C)CCO`, the inhibition in assay [1] came out at 2.76%; in assay [2], 0.56%; in assay [3], 1.59%.

As for `COc1ccccc1N1CCN(CCCCNC(=O)c2ccc(NC(=O)c3cc4ccccc4o3)cc2)CC1`, the values for the inhibition in assay [1], in assay [2] and in assay [3] were 1.4%, 1.36% and 0.06%, respectively.

Regarding `CCOC(=O)c1ccc(N2CCCCC2)c(NC(=O)C(Cl)(Cl)Cl)c1`, the inhibition in assay [1] was -2.66%; in assay [2], -0.39%; in assay [3] it was -1.19%.

Consider `O=C(Nc1ccccc1)Nc1cccc(-c2cc(CNCCc3ccccc3)sc2-c2ccncc2)c1`, for which the figures for the inhibition in assay [1], in assay [2] and in assay [3] were -0.01%, -0.54% and 4.67%, respectively.

In the case of `O=C(/C=C/c1ccc(Cl)c(Cl)c1)NCCCCCN1CCC(NC(=O)NC2CCCCC2)CC1`, the inhibition stood at 1.02% in assay [1], 0.4% in assay [2] and 1.22% in assay [3].

Turning to `COc1ccc2nccc([C@@H](O)CN3CCC(NCc4cnc5c(c4)NC(=O)CS5)C(F)C3)c2c1` (stereo partly drawn), the inhibition is -0.32% in assay [1], -0.31% in assay [2] and 0.86% in assay [3].

In the case of `CN1CCN(CC(=O)Nc2cccc(-c3ccc(-c4nc5cc(F)ccc5[nH]4)s3)c2)CC1`, the inhibition in assay [1] turned out to be 7.26%; in assay [2], 7.42%; in assay [3], 5.89%.

For `N#Cc1ccc2c(c1)CCN(CCC1CCC(NC(=O)/C=C/c3c[nH]c4c(Br)cccc34)CC1)CC2` (stereo not drawn), the inhibition is 16.5% in assay [1], 15.6% in assay [2] and 6.85% in assay [3].

Consider `Fc1ccc2c(NN=CC=Cc3ccccc3)ccnc2c1`, for which the inhibition in assay [1] came to 12.7%; in assay [2], 9.84%; in assay [3], 11.3%.

For `CC(=O)Nc1ncc(C(=O)Nc2cccc(-c3ccc(-c4nc5cc(C(F)(F)F)ccc5[nH]4)s3)c2)s1`, the inhibition in assay [1] came out at 3.37%; in assay [2], 4.16%; in assay [3] it was 3.18%.

As to `CC(C)CNCc1cccc(-c2ccccc2CNC2CCN(Cc3ccccc3)CC2)c1`, the values for the inhibition in assay [1], in assay [2] and in assay [3] were 5.47%, 4.95% and 7.56%, respectively.

With `N#Cc1ccc2c(c1)CN(CCC1CCC(NC(=O)c3cc4cc(OC(F)(F)F)ccc4[nH]3)CC1)CC2` (stereo not drawn), the inhibition in assay [1] came to 3.11%; in assay [2] it was 2.72%; in assay [3], 0.85%.

For `COc1ccc(CCCN2C(=O)C(c3ccccc3)(c3ccccc3)N=C2N)cc1`, the inhibition in assay [1] is -1.19%; in assay [2], -0.94%; in assay [3], -1.7%.

`CN(c1ccc(F)cc1)S(=O)(=O)c1ccc(Cl)c(C(=O)Nc2cccc(C#N)c2)c1`: the inhibition in assay [1] was 4.24%; in assay [2], 3.52%; in assay [3], 3.65%.

In the case of `C=CCc1ccc(C[C@H](NC(=O)OC(C)(C)C)C(=O)OC)cc1`, the inhibition in assay [1] turned out to be 22.2%; in assay [2], 40.4%; in assay [3], 34.5%.

As for `COc1ccc(C(=O)NC(c2ccc(Cl)cc2Cl)c2cc(Cl)c3cccnc3c2O)cc1` (stereo not drawn), the inhibition in assay [1] is 0.87%; in assay [2], 3.16%; in assay [3], -1.58%.

For the molecule `Cc1noc(C)c1-c1cccc(CNCc2cccc(-c3ccc(-c4nc5cccc(C)c5[nH]4)cc3)c2)c1`, the inhibition in assay [1] was found to be 1.89%; in assay [2], 1.4%; in assay [3], 0.96%.

Regarding `c1cc(COc2ccc(C3=NCCN3)cc2)nc(COc2ccc(C3=NCCN3)cc2)c1`, the inhibition in assay [1] was 4.95%; in assay [2] it was 5.66%; in assay [3], -0.59%.

For `CCCCCCN1CCCN(Cc2cccc(NC(=O)c3cc4ccccc4s3)c2)CC1`, the inhibition in assay [1] came to 2.73%; in assay [2], 3.42%; in assay [3] it was 0.46%.

As to `CC(=O)CC(=O)N1CCN(c2ccccc2)CC1`, the inhibition was -0.36% in assay [1], -0.81% in assay [2] and -0.35% in assay [3].

The record behind these values is ChEMBL document CHEMBL3433997, “St. Jude Leishmania screening dataset” (2016).
